Screening results: PubChem, Sanford-Burnham Center for Chemical Genomics
NadD inh: inhibitors of Staphylococcus aureus NadD; purified NadD enzyme, colorimetric absorbance read-out; inhibition, % at 20 µM; hit rate 0.78% among 360,000; AID 602399; in the data active = inhibition above about 26%
GC-B act: GC-B (human) receptor activation; activation, % at 10 µM; hit rate 0.11% among 370,000; HEK293-GC-B cells, CNP EC30, cGMP TR-FRET; 0% at EC30 CNP, 100% saturating CNP;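 active = activation at 10 µM reaching about 35% in either raw or pattern-adjusted values, limit read from the data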
NPR1 activator: GC-A (human) enzyme activation | P16066 | AID 1671463 | HEK293 GC-A cells, cGMP TR-FRET, EC30 ANP; 0% at EC30 ANP, 100% saturating ANP | hit rate 0.14% among 370,000 | activation, % at 10 µM; in the data active = activation above about 40%
Neddylation inh: inhibitors of human cullin neddylation; AID 651699; hit rate 0.58% among 360,000; inhibition, % at 25 µM; P61081+Q13564; TR-FRET cullin neddylation, biochemical; in the data active = inhibition above about 36%
NadD conf: confirmation of Staphylococcus aureus NadD inhibitors; shares compounds with NadD inh; purified S. aureus NadD, colorimetric enzyme assay; inhibition, % at 20 µM; hit rate 13% among 2,000; AID 624309; in the data active = inhibition mostly above about 42%, no sharp cut-off; inactive = mostly below about 42%
Starred values were filed as active, the others as inactive; nt = not tested or not shown. Only some compounds are listed: those with a hit (about 1.5% of all), similar ones and a draw of the others.

SMILES | NadD inh | GC-B act | NPR1 activator | Neddylation inh | NadD conf
CCC(NC(=O)Cn1c(-c2ccccc2)cc(C(C)=O)c1C)c1ccccc1 (configuration not stated) | nt | -12 | -5 | nt | nt
O=c1[nH]c(C2CCN(S(=O)(=O)c3ccc4c(c3)OCCO4)CC2)nc2c1nnn2Cc1ccccc1F | 34* | -8 | 1 | -2 | 27
COc1ccccc1OCc1nc(C#N)c(NCCCn2ccnc2)o1 | 2 | -2 | 2 | -6 | nt
O=C(Nc1nc(-c2ccccn2)cs1)c1ccc(Cl)s1 | 0 | -1 | 3 | nt | nt
COC(=O)[C@H]1C[C@@]2(C)c3ccccc3N(C(=O)OC(C)(C)C)[C@H]2N1C(=O)OC(C)(C)C | nt | -18 | -13 | nt | nt
CCOc1ccc(CNc2ccc(N3CCOCC3)c(C(=O)O)c2)cc1 | -1 | 4 | 1 | 31 | nt
Cn1c(NC(=O)c2ccccc2)nc(Cc2ccccc2)c1Cc1ccccc1 | nt | -2 | -3 | nt | nt
Cc1ccc(-c2cc(-c3ccccc3Cl)c(C#N)c(N)n2)o1 | 68* | 5 | 18 | 39 | 57*
O=C(Nc1c(C(=O)c2ccccc2)oc2ccccc12)c1cc(-c2ccccc2O)n[nH]1 | 34* | -5 | 7 | 26 | 32
COc1ccccc1CCC[C@@H](CCS(=O)(=O)C(C)C)CC1CCCCC1 | nt | 4 | -1 | nt | nt
CC(Sc1cnc2ccccc2n1)C(=O)O (configuration not stated) | -3 | 11 | 18 | -397 | nt
COc1ccc2oc(=O)c(-c3csc(Nc4cccc(O)c4)n3)cc2c1 | 35* | -4 | 5 | 25 | 59*
O=[N+]([O-])c1ccc(Cl)cc1N/N=C/c1ccncc1 | 0 | -9 | -9 | -21 | nt
CC(C)c1ccc(OCC(=O)NNC(=S)NC(=O)c2cccs2)c(Br)c1 | 25* | 6 | -2 | 10 | 10
O=C(CCc1ccccc1)N[C@H]1[C@@H](OC(=O)C2CC2)CCC[C@@]12C(=O)N(Cc1ccccc1)c1ccccc12 | nt | 6 | -6 | nt | nt
Cc1ccc(C2(c3ccc(C)cc3)CC2C(=O)Nc2ccc([N+](=O)[O-])cc2O)cc1 (configuration not stated) | 48* | -1 | 11 | 0 | 43
c1ccc2c(c1)ccc1nnc(SCc3ccc4c(c3)OCCO4)n12 | 6 | 1 | 1 | -4 | nt
CCN1/C(=C/C=C/C=C/C=C/c2sc3ccccc3[n+]2CC)Sc2ccccc21 | 40* | 4 | 4 | -18 | 79*
NC(=O)[C@H]1CC2(CC(c3cccc(NC(=O)COc4ccc(Cl)cc4)c3)=NO2)CN1C(=O)CC(c1ccccc1)c1ccccc1 (some centres not stated) | 37* | 4 | -3 | -41 | 50*
O=C(/C=C/c1ccco1)NC(=S)Nc1cccc(-c2nc3ccccc3s2)c1 | 62* | -3 | -2 | -100 | 13
CCc1ccc2oc(C(=O)Nc3ccc(S(N)(=O)=O)cc3)c(C)c2c1 | 2 | 0 | -4 | nt | nt
Cc1ccc(-c2n[nH]c(=S)n2/N=C/C=C/c2ccccc2[N+](=O)[O-])cc1 | 35* | 3 | -3 | -15 | 20
CCOc1cc(/C=N/Nc2nc(Nc3ccccc3)nc(N3CCCCC3)n2)ccc1OCC(=O)O | 33* | 8 | -5 | 0 | 20
COc1cccc(N(C(=O)c2snc(C(N)=O)c2N)C(C(=O)NCC2CCCO2)c2cccs2)c1 (configuration not stated) | 4 | -4 | -17 | 35 | nt
O=C(OCCN1CCN(C2CN(Cc3cn(Cc4ccccc4C(F)(F)F)nn3)S(=O)(=O)C2)CC1)c1cc2ccccc2o1 (configuration not stated) | nt | 1 | 3 | nt | nt
SMILES | NadD inh | GC-B act | NPR1 activator | Neddylation inh | NadD conf
COc1ccc(NC(=O)c2c[nH]n3c(=O)cc(C4CCN(C(=O)OC(C)(C)C)CC4)nc23)cc1Cl | 29* | -11 | -4 | 14 | 20
CCCC[C@@H]1Cc2[nH][nH]c(=O)c2[C@H](c2ccc(C(C)C)cc2)O1 | 38* | 2 | 0 | 0 | 6
O=S(=O)(Nc1cccc2cccnc12)c1ccccc1 | 1 | 7 | 15 | nt | nt
CC(=O)N1c2ccccc2C(C)=NCC1C(=O)NC1CCCCC1 (configuration not stated) | nt | 0 | 0 | nt | nt
CC(=O)Nc1cc(-c2cccc(CO)c2)cn2c(-c3ccc(F)cc3)cnc12 | -6 | 2 | -10 | 26 | nt
CCOc1cc(/C=C2\N=C(SC)SC2=O)cc([N+](=O)[O-])c1OC(C)=O | 46* | nt | nt | -25 | 2
CCOc1ccc(NS(=O)(=O)c2ccc(Cl)c(N=Nc3c(O)[nH]c(=S)[nH]c3=O)c2)cc1Br | 39* | -3 | -1 | -33 | 63*
CCCC(=O)Nc1cc(-c2nn(C)c(=O)c3ccccc23)ccc1N1CCCCC1 | -5 | 0 | -2 | 37 | nt
O=C(CC1OC(=O)c2ccccc21)Nc1cc(Cl)ccc1N1CCCC1 (configuration not stated) | 32* | -20 | -20 | 4 | 12
NC(=S)N/N=C/c1ccc(-c2cc(Cl)cc(Cl)c2)o1 | 38* | -6 | -11 | 8 | 17
Oc1cccc(-c2sc3ccccc3c2-c2ccc(OCCN3CCCCC3)cc2)c1 | 8 | 3 | 7 | -53 | nt
O=C(N/N=C/c1ccc([N+](=O)[O-])o1)c1cc(-c2ccc(-c3ccccc3)cc2)nc2ccccc12 | 70* | -13 | -16 | nt | 10
Cc1ccc(CNC(=O)c2ccc(N3CCC4(CC3)CC(c3cccc(Br)c3)=NO4)c(NC(=O)c3cccc(C)c3)c2)cc1 | 36* | 4 | -1 | -77 | 1
O=c1c(-c2cccnc2)nc2ccccc2n1C(CCc1ccccc1)c1nc2ccccc2[nH]1 (configuration not stated) | nt | -12 | -8 | 21 | nt
CC1Cc2ccccc2N1Cc1cc(=O)n2ccsc2n1 (configuration not stated) | 28* | 4 | -2 | 3 | 11
COc1ccc2c(Cl)c(C(=O)NCCCn3ccnc3)sc2c1Cl | 36* | 2 | 8 | -15 | 7
COc1cc(/C=c2\sc3n(c2=O)C(c2ccccc2)C(c2ccccc2)=NN=3)ccc1O (configuration not stated) | 29* | 0 | -12 | 11 | 51*
CCOc1ccc(NC(=O)c2cccc(-n3cccc3)c2)cc1S(=O)(=O)N1CCOCC1 | 32* | 13 | -1 | -14 | 30
COC(=O)[C@]1(CNC(=O)C(C)(C)C)CC(=O)N(C)[C@@H]1c1ccccc1 | nt | 0 | 4 | nt | nt
O=C1C(Cc2ccccc2)Nc2ncnc(N3CCOCC3)c2N1Cc1ccc(Br)cc1 (configuration not stated) | 5 | -11 | -4 | 0 | nt
Cc1nn(-c2ccccc2)c(N2CCCC2)c1/C=N/NC(=O)c1cccc(S(=O)(=O)Nc2ccc(Cl)cc2)c1 | 53* | -5 | -7 | nt | 55*
Cc1cccc(C=CC(=O)c2ccccc2)c1 | -5 | -1 | 5 | -11 | nt
